Bioassay records from PubChem.
Most compounds without a hit are left out; they make up all but 2.5% or so of the library.
TDP43 rescue: TDP-43 toxicity inhibition in yeast. TDP-43 expressing yeast growth rescue, BacTiter-Glo, 24 h. Potency, µM (series often up to 46.1 µM), without a hit: at the highest dose growth rescue (activation), hits mostly activators. actives 1.8% (n = 410,000); further: potency means the concentration at half of the fitted maximal effect; % of control where 0% means no effect; nearly all actives have a fitted effect of over 50% in size
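Luminescence from BacTiter-Glo reports growth of TDP-43-expressing yeast after 24 hr at 30 deg C with compound. Cells were raffinose-pregrown to mid-log, then seeded in galactose medium at OD600=0.02.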
Anesthetic bind: candidate novel general anesthetic via apoferritin binding. P02791. apoferritin/1-aminoanthracene competitive binding, fluorescence. Potency, µM (series often up to 77.5 µM), for inactives: at the highest dose activity change, negative = displacement, actives largely listed as inhibitors. actives 0.074% (n = 350,000); further: potency means the concentration at half of the fitted maximal effect; on the % scale 0 is the no-effect control and ±100 the full control effect; nearly all actives have a fitted effect of over 20% in size
Target sequence (P02791 2-175 limits assumed): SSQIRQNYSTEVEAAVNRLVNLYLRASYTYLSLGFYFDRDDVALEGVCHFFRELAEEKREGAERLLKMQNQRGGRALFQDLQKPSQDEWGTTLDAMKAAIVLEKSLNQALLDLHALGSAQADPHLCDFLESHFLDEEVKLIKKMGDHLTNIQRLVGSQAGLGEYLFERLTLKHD
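Horse-spleen apoferritin (10 uM) in 50% saturated 1-aminoanthracene in PBS was incubated 10 min at room temperature with compound. Fluorescence (ex 380, em 535 nm) was normalized to free and bound 1-AMA, with concentration-response fitted by a four-parameter Hill equation.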
Mito fusion act: mitochondrial division inhibition or fusion activation | Potency, µM (titrated, usually from 46.1 µM), without a hit: at the top dose growth rescue (activation), actives largely listed as activators | actives 0.23% (n = 320,000) | S. cerevisiae fusion-defective mutant growth rescue, CellTiterGlo 48 h | AID 485298; further: potency means the concentration at half of the fitted maximal effect; % of control where 0% means no effect; nearly all actives have a fitted effect of over 45% in size
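Yeast fusion mutant, YPEG (non-fermentable carbon), compound, 48 h at 37C non-permissive; CellTiterGlo added, 10 min RT, luminescence read. Rescued growth = division inhibition.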
pAkt inh: blocks phosphorylation of Akt. Neuro2A IGF-stimulated pAkt S473 HTRF, 20 min; hits give low values. activity change, % for hits at 50 µM. actives 0.32% (n = 360,000); in the data active means activity change below about -80%; inconclusive means mostly about -51% to -80%; further: on the % scale 0 is the no-effect control and ±100 the full control effect
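Neuro2A cells (4,500/well, DMEM with 0.5% FBS) were treated with compound at a single 50 µM final concentration, stimulated with 6 nM IGF for 20 min at 37 °C, and lysed. Phospho-Akt Ser473 was read by HTRF as 665/615 ratio ×10^4.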
aSyn rescue: rescues yeast growth from alpha-synuclein toxicity; actives 0.14% (n = 370,000); AID 652106; Yeast expressing alpha-synuclein, growth rescue, BacTiter-Glo, 24 h; Potency, µM (doses to about 46.1 µM), inactives show at the top dose growth rescue (activation), usual class: activators; further: potency means the concentration at half of the fitted maximal effect; % of control where 0% means no effect; nearly all actives have a fitted effect of over 65% in size
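Rescue of yeast growth: cells expressing toxic alpha-synuclein, induced in galactose at OD600 0.02, incubated with compound 24 h at 30 C. ATP luminescence quantified growth; inhibitors of toxicity appear as activators.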
CCT modulator: modulators of cytosolic chaperonin (CCT/TRiC) activity | purified chaperonin ATPase assay, HTRF ADP detection, 30 min | activity change, % (concentration not given with the values), hits read low | actives 0.3% (n = 360,000); in the data active means activity change below about -30%; further: on the % scale 0 is the no-effect control and ±100 the full control effect
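First, chaperonin was dispensed at 40 nM or 20 nM final depending on batch activity. Next, compounds were pinned at 76 uM and ATP added at 10 uM. After 30 min at 37 °C, ADP detection reagents ran 30 min at ambient temperature.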
An asterisk follows results filed as active; i = inactive; ? = inconclusive; · = no result shown. Unless noted, the call rests on the fitted dose curve; in most records, active means well fitted curve in the direction sought with a large enough effect; inconclusive means small, poorly fitted or top-dose-only effect, or another doubt; inactive means no such curve, though single readings can be large; an effect the other way counts as inactive or inconclusive.

SMILES	TDP43 rescue	Anesthetic bind	Mito fusion act	pAkt inh	aSyn rescue	CCT modulator
Cc1nn(CC(=O)NCc2ccc(OC(C)C)cc2)c(=O)c2c(C)n(-c3ccc(Cl)cc3)nc12	16%	-3%	·	·	·	·
O=C(Nc1ccc(Br)cc1Cl)c1ccc(OCC2CCCO2)cc1 (centres undefined)	18µM*	·	·	i	0%	2
O=C(COc1ccc(Cl)cc1)NCC(c1ccco1)S(=O)(=O)c1ccc(Cl)cc1 (centres undefined)	35µM*	-1%	·	·	·	·
CCc1ccc2c(c1)c(=O)c(C(=O)c1ccc(C)cc1)cn2CC(=O)Nc1ccc2c(c1)OCCO2	4%	-8%	·	·	·	·
Cc1cccc(C(=O)O/N=C(\N)c2ccccn2)c1	13µM*	7%	-1%	i	-24%	-4
COc1ccc(OC)c(C(=O)Nc2c(O)ccc3ccccc23)c1	11µM*	·	·	i	1%	0
C=CCn1c2ccccc2c(=O)c2cc(C#Cc3ccsc3)ccc21	·	4%	5%	·	·	·
O=C(O)CSC1=NS(=O)(=O)c2ccccc21	·	·	·	·	8%	·
COc1ccccc1N1CCN(C(=O)C2CC2)CC1	4%	·	·	i	-1%	-2
CC(C)Sc1nc2c(cnn2-c2ccc(F)cc2)c(=O)[nH]1	11%	38%	13%	i	0%	-3
CCCC1C2C(=O)N(c3ccccc3OC)C(=O)C2ON1c1ccccc1 (centres undefined)	4%	-12%	-2%	-110%*	0%	3
c1ccc(-c2csc(Nc3ccc4c(c3)OCO4)n2)cc1	14µM*	·	·	i	-1%	-1
Nc1ccccc1/C=C/c1ccnc2ccccc12	·	·	·	·	-14%	·
CC[C@H](C)[C@H](NC(=O)[C@H](CO)NC(=O)[C@H](CC(N)=O)NC(=O)[C@H](CC(C)C)NC(=O)[C@H](Cc1ccc(O)cc1)NC(=O)[C@H](CCCCN)NC(=O)[C@H](CCCCN)NC(=O)[C@@H](NC(=O)[C@H](C)NC(=O)[C@H](CCSC)NC(=O)[C@H](CCC(N)=O)NC(=O)[C@H](CCCCN)NC(=O)[C@H](CCCNC(=N)N)NC(=O)[C@H](CC(C)C)NC(=O)[C@H](CCCNC(=N)N)NC(=O)[C@@H](NC(=O)[C@H](Cc1ccc(O)cc1)NC(=O)[C@H](CC(N)=O)NC(=O)[C@H](CC(=O)O)NC(=O)[C@@H](NC(=O)[C@H](Cc1ccccc1)NC(=O)[C@@H](NC(=O)[C@H](C)NC(=O)[C@H](CC(=O)O)NC(=O)[C@H](CO)NC(=O)[C@@H](N)Cc1cnc[nH]1)C(C)C)[C@@H](C)O)[C@@H](C)O)C(C)C)C(=O)N[C@@H](CC(C)C)C(=O)N[C@@H](CC(N)=O)C(N)=O	·	-9%	·	·	·	·
CC(NC(=O)C1CCCC1)C1CC2CCC1C2 (centres undefined)	5%	-20%	0%	i	9%	-41*
CC[C@H](C)[C@H](N)C(=O)N[C@@H](CC(N)=O)C(=O)N1CCC[C@H]1C(=O)N[C@H](C(=O)N[C@@H](Cc1ccc(O)cc1)C(=O)N[C@@H](CCCN=C(N)N)C(=O)N[C@@H](CC(C)C)C(=O)N[C@@H](CCCN=C(N)N)C(=O)N[C@@H](Cc1ccc(O)cc1)C(N)=O)[C@@H](C)CC	·	-1%	·	·	·	·
COC(=O)c1ccccc1NC(=O)CCc1ccccc1	10µM*	-7%	22%	i	-3%	1
N#CC(C(=O)c1ccccc1Cl)=C1SCCCS1	35µM*	-13%	2%	i	10%	-4
Cc1cccc(OCCSCc2nc3ccccc3[nH]2)c1	6%	?	-10%	i	0%	1
O=c1c2ccccc2sc2ccccc12	0%	·	·	i	5%	-35*
O=C1N/C(=N\N=C\c2ccccn2)SC1Cc1cccc(SC(F)F)c1 (centres undefined)	29%	-10%	-4%	i	5µM*	-1
CC(C)CNC(=O)c1ccccc1NC(=O)Nc1ccccc1	6%	-12%	-2%	-105%*	1%	0
Cc1cc(=O)n(CC(=O)Nc2ccc(Cl)c(Cl)c2)c(-n2nc(C)cc2C)n1	13µM*	49%	·	·	·	·
Cc1cc(NC(=O)CS(=O)(=O)c2ccc(F)cc2)no1	-10%	·	-1%	i	-6%	3
CCOc1ccccc1NC(=O)Cn1c(=O)n(Cc2ccc(OC)cc2)c(=O)c2oc3ccccc3c21	-2%	-2%	·	·	·	·
O/N=C(\COc1ccccc1O)c1ccccc1	8%	?	12%	·	0%	-4
COC(=O)c1[nH]c2ccc(C)cc2c1NS(=O)(=O)c1ccc(F)cc1	?	-17%	-8%	-119%*	-1%	-1
Cc1c(C(=O)N2CCN(S(=O)(=O)c3ccccc3F)CC2)oc2c(Cl)cccc12	14µM*	·	?	i	0%	-1
N#Cc1cnc(SCCc2ccccc2)nc1N	13µM*	-18%	5%	i	1%	3
COc1ccc(Nc2cc(C)c3cc(NC(=O)c4cc(OC)cc(OC)c4)ccc3n2)cc1	0%	191%	·	·	·	·
